About 83,000 compounds went through this panel and 20% of them were active in at least one assay; those are over-represented in the sample as a whole.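 Note: values are percent growth. 100 is the growth of untreated cells, values between 100 and 0 indicate rising inhibition; between -100 and 0 indicates cell death.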 A number with no mark means an inactive call. Calls of active or inactive are those of the source. The calls were made as follows: active = growth percent below 10; inactive = the rest.
Legend:
Experiment in all cases: NCI-60 one-dose screen, 48 h (100 = growth as untreated, 0 = no growth, -100 = all killed)
Settings in all cases: 10 µM unless noted
SK-MEL-2 melanoma = system: SK-MEL-2 melanoma
EKVX NSCLC = system: EKVX NSCLC
SN12C renal = system: SN12C renal
UO-31 renal = system: UO-31 renal
TK-10 renal = system: TK-10 renal
ACHN renal = system: ACHN renal
CAKI-1 renal = system: CAKI-1 renal
A498 renal = system: A498 renal
CCRF-CEM leukemia = system: CCRF-CEM leukemia
MOLT-4 leukemia = system: MOLT-4 leukemia

Compound	growth (SK-MEL-2 melanoma)	growth (EKVX NSCLC)	growth (SN12C renal)	growth (UO-31 renal)	growth (TK-10 renal)	growth (ACHN renal)	growth (CAKI-1 renal)	growth (A498 renal)	growth (CCRF-CEM leukemia)	growth (MOLT-4 leukemia)
Nc1nc(=S)c2ncn(C3OC(COP(=O)(O)O)C(O)C3O)c2[nH]1 (stereo not given)	14.9%	31.8%	29.8%	25.1%	8.92% (active)	20%	16.8%	37.8%	15.5%	12.7%
CS(=O)(=O)Nc1cc(-c2ccc3ncnc(Nc4ccc5c(cnn5Cc5ccccn5)c4)c3c2)cnc1Cl	61.8%	80.8%	72.5%	64.8%	65.5%	88%	65.4%	20.4%	60%	78.7%
CCc1nc2c(=O)[nH]cnc2o1	113%	104%	109%	75.7%	108%	105%	100%	102%	108%	108%
Cc1cccc(Cl)c1NC(=O)c1ccc2nc(NC(=O)NCCN(C)C)sc2c1	103%	104%	92%	90.1%	111%	92.9%	95.1%	90.7%	79.4%	80.2%
Cc1cccc(N2CCN(CC(O)COc3ccc(Cl)cc3)CC2)c1 (stereo not given)	89.5%	96.8%	95.2%	85.3%	116%	93.7%	84.5%	115%	97.7%	77.1%
CCN(CC)CCOc1ccc(C(=C(C)c2ccc(Cl)cc2)c2ccc(OCCN(CC)CC)cc2)cc1	-60.2% (active)	26.1%	-83.7% (active)	-92.8% (active)	-87.2% (active)	-88.3% (active)	-95.7% (active)	7.66% (active)	-62.8% (active)	-64.2% (active)
C#CCOc1cccc(Nc2ncnc3c(NC(=O)C=C)cccc23)c1	8.09% (active)	55.7%	0.801% (active)	25.8%	-6.1% (active)	23.8%	25.7%	32%	2.68% (active)	4.11% (active)
Cn1cc(-c2csc(-c3c[nH]c4ccc(Br)cc34)n2)c2cnccc21	-65.7% (active)	-78.3% (active)	-87.2% (active)	-96.3% (active)	-83.9% (active)	-98.6% (active)	-97% (active)	-97.3% (active)	-39% (active)	-58.3% (active)
CCCCCCCCCCCCCCCC(N)c1ccccc1 (stereo not given)	70.8%	25.3%	28%	26.2%	52.2%	-50.3% (active)	9.49% (active)	60.8%	-1.76% (active)	-38.6% (active)
C=C1CC[C@@H]2[C@](C)(COC(C)=O)[C@H](OC(C)=O)CC[C@@]2(C)[C@@H]1CC(Sc1ccccc1)C1=CCOC1=O (stereo not given in full)	-1.66% (active)	57.7%	1.3% (active)	35.6%	11.4%	-13.7% (active)	90.6%	86.3%	-5.24% (active)	-3.93% (active)
CC/C(=C(/c1ccc(Cl)cc1)c1ccc(OCCN2CCCC2)cc1)c1ccc(OC)cc1	105%	65.1%	79.5%	59.5%	76.9%	78.6%	82%	108%	40.6%	32%
COc1cc(OC)cc(C2=C3CC[C@@H]4[C@H](CC[C@]5(C)C(=O)CC[C@@H]45)C3=CC3C(O)c4cccnc4N4C(=O)COC234)c1 (stereo not given in full)	108%	101%	101%	86.2%	96.5%	102%	86.6%	91.6%	104%	96.2%
Cc1ccc(S(=O)(=O)N2CCCC2CO)cc1 (stereo not given)	96.3%	101%	101%	94.2%	101%	89.3%	85.6%	65.7%	68.5%	98.8%
COc1ccc(Cc2cc(-c3ccccc3)nn(Cc3ccccc3)c2=O)cc1OC	36.1%	14.4%	20.2%	14.7%	49.8%	27.1%	46.3%	-16.9% (active)	43%	9.1% (active)
CC(C)CCC[C@@H](C)[C@H]1CC[C@H]2[C@@H]3CC=C4C[C@@H](C(C(=O)O)C(=O)O)CC[C@]4(C)[C@H]3CC[C@]12C	-58.5% (active)	-32.4% (active)	-12.2% (active)	-53.4% (active)	-52% (active)	-17.7% (active)	-51% (active)	-84.4% (active)	-24.3% (active)	-56.2% (active)
CCCC(O)Cn1ncc(C(=O)OCC)c1NC(=O)NCc1ccccc1F (stereo not given)	74.3%	95.7%	96.8%	74.2%	99.1%	107%	80.1%	90.7%	76.3%	71%
C=CCc1c(O)c(C(=O)/C=C/c2ccc(Cl)cc2)c(OC)c2ccoc12	15.7%	56.3%	57.2%	51.4%	57.2%	55%	19.5%	46.9%	21.4%	15.3%
Brc1ccc(-n2cc(-c3nn[nH]n3)c(-c3cccs3)n2)cc1	101%	90.5%	88.9%	63.7%	104%	89.4%	91.1%	81.5%	103%	101%
COc1ccc(NC(=O)c2sc3nc(C)c(C(=O)/C=C/c4cccc(OC)c4)cc3c2N)cc1	42.9%	93.5%	19.7%	27.1%	82.2%	52.3%	32.9%	14.3%	7.32% (active)	33.1%
N#Cc1cccc(NC(=O)c2oc3ccccc3c2-c2cnn(-c3ccccc3)c2)c1	88.1% [50 µM]	76.5% [50 µM]	78.3% [50 µM]	59% [50 µM]	88.2% [50 µM]	80.6% [50 µM]	63.2% [50 µM]	89.5% [50 µM]	-21.3% [50 µM] (active)	-5.03% [50 µM] (active)
COc1ccc2cc(C(=O)c3coc4ccc(O)cc34)ccc2c1	97%	103%	98.8%	68.4%	103%	107%	92.6%	105%	56.4%	81.1%
Cc1cnc(C(=O)NNc2nc3sc4c(c3c(=O)n2C)C(C)CCC4)cn1 (stereo not given)	-6.07% (active)	6.08% (active)	9.01% (active)	-0.356% (active)	27.2%	9.47% (active)	2.74% (active)	21.1%	2.41% (active)	3.79% (active)
Cn1c(O)c(C=NCCN=Cc2c(O)n(C)c(=O)n(C)c2=O)c(=O)n(C)c1=O	120%	102%	95.6%	84.7%	116%	101%	94.4%	127%	7.42% (active)	-46.6% (active)
Cn1c(=O)c2[nH]c(N/N=C/c3ccccc3Br)nc2n(C)c1=O	120%	128%	104%	92.4%	82.8%	105%	93.4%	92.9%	104%	98.3%
C=C(CNCCc1ccc(O)cc1)[C@@H]1CC[C@]2(CO)CC[C@]3(C)[C@H](CC[C@@H]4[C@@]5(C)CCC(NCCO)C(C)(C)[C@@H]5CC[C@]43C)[C@@H]12 (stereo not given in full)	-81% (active)	-52.1% (active)	-70.3% (active)	-96.1% (active)	-80.6% (active)	-60.8% (active)	-77.2% (active)	69.3%	-19.7% (active)	-19.2% (active)
COc1cc(-n2cc(-c3cc(O)c(C/C=C(\C)CCC=C(C)C)c(O)c3)nn2)cc2c1O[C@]1(C)CC[C@@H](O)C(C)(C)[C@H]1C2	-17.1% (active)	28%	24.9%	-53.8% (active)	40.2%	16.6%	12%	10.7%	0.511% (active)	-0.403% (active)

From PubChem BioAssay (NCI)
